Screening results as filed in PubChem.
p53ts 39C kill – cytotoxicity in p53ts cells at nonpermissive temperature | H1299-p53A138V viability at 39C, ATP luminescence, 24 h | Potency, µM (top dose mostly 46.1 µM), for inactives: at the top dose activity change, negative = cell killing, usual class: cytotoxic | 130,000 compounds, 1.5% hits; also: % is scaled to controls: 0 for no effect and ±100 for the full control effect; nearly all actives have a fitted effect of over 55% in size
Imprint erasure – induces erasure of genomic imprints in mouse ES cells. mouse ES Peg3-LacZ reporter, beta-gal luminescence, 40 h. Potency, µM (series often up to 60.7 µM), inactives show top-dose activity change, positive = activation, hits mostly activators. 110,000 compounds, 0.02% hits. AID 1948
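Gelatin-coated wells received 300 freshly trypsinized female ES cells with a Peg3LacZ-Neo reporter on the maternal allele, then incubated 40 hours at 37C. BetaGlo was added for 5 minutes at room temperature before a single luminescence read.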
p53ts 32C tox – cytotoxicity in p53ts cells at permissive temperature; H1299-p53A138V at 32C, ATP luminescence viability, 24 h; Potency, µM (highest dose often 46.1 µM), without a hit: at the top dose activity change, negative = cytotoxicity, actives largely listed as cytotoxic; 130,000 compounds, 0.93% hits;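 also: 0% = DMSO and -100% = full killing by reference compound; nearly all actives have a fitted effect of over 55% in size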
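Cells: H1299 p53ts (A138V), 600/well, pre-incubated 16–30 h at 37C. Cpd up to 46 uM, 24 h, 32C. Readout: ATPlite luminescence, 20 min RT. Normalization: DMSO vs tamoxifen 100 uM. AC50 by Hill equation.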
* marks the source's active call; other numbers are inactive results; ! = a repeat was not active; [ ] = dose if it differs, or a comment. Sampled rows, rich in hits. Any-hit rate of the full collection: about 1.6%. Calls follow the shape of the dose curve; as a rule, active = well fitted curve in the direction sought with a large enough effect; inconclusive = small, poorly fitted or top-dose-only effect, or another doubt; inactive = no such curve, though single readings can be large; an effect the other way counts as inactive or inconclusive. Potency is read from the fitted curve at half-maximal effect.

Results for COC(=O)c1ccc(CSc2nc3c([nH]c4ccccc43)c(=O)n2-c2cc(C)cc(C)c2)o1 ?
p53ts 39C kill: 16µM*; Imprint erasure: -4%[10.9 µM]; p53ts 32C tox: 16%

How did COc1cc(C2c3c(-c4ccccc4O)n[nH]c3C(=O)N2Cc2ccco2)ccc1OCC(C)C (centres undefined) do in these assays?
p53ts 39C kill: 20µM*; Imprint erasure: -7%[10.9 µM]; p53ts 32C tox: inconclusive

What do the screens show for `Cc1cc(C)c2oc(-c3cccc(NC(=O)c4ccc(Br)o4)c3)nc2c1`?
p53ts 39C kill: -2%; Imprint erasure: -7%[10.9 µM]; p53ts 32C tox: -9%

What do the screens show for `C=CCc1c(C)nc2nc(SCC(=O)Nc3cccc(Cl)c3)nn2c1C`?
p53ts 39C kill: inconclusive; Imprint erasure: 13%[10.9 µM]; p53ts 32C tox: -7%

Results for Nc1cccc(-c2nc3ccc(N)cc3s2)c1 ?
p53ts 39C kill: 3.2µM*; Imprint erasure: -90%; p53ts 32C tox: 3.2µM*

What do the screens show for `COc1ccccc1N1CCN(c2nc3ccc(C)cc3nc2-n2nc(C)cc2C)CC1`?
p53ts 39C kill: -5%; Imprint erasure: -4%[10.9 µM]; p53ts 32C tox: 3%

How did COc1ccc(-n2nc3ccccc3n2)cc1 do in these assays?
p53ts 39C kill: 0%; Imprint erasure: -27%; p53ts 32C tox: 0%

How did CCCCNc1c(C(=O)OCC)c(C)nc2c1cnn2CC do in these assays?
p53ts 39C kill: 16µM*!; Imprint erasure: -15%; p53ts 32C tox: 37%

What do the screens show for `Cc1nn(C(C)C(=O)NC2CCCCC2)c(=O)c2c1sc1ccccc12` (centres undefined)?
p53ts 39C kill: 10µM*; Imprint erasure: -33%[10.9 µM]; p53ts 32C tox: 13µM*

Results for O=C(CCCn1c(=O)c2cccn2c2ccccc21)NCc1ccccc1Br ?
p53ts 39C kill: -4%; Imprint erasure: -12%[10.9 µM]; p53ts 32C tox: -3%

How did COc1ccc(N2CCN(c3c4c(nc5nncn35)CCC4)CC2)cc1 do in these assays?
p53ts 39C kill: -6%; Imprint erasure: -19%[10.9 µM]; p53ts 32C tox: -2%

How did C=Cc1ccc(Cn2c(C(=O)O)c(CNCc3ccccc3)c3ccc(C)cc32)cc1 do in these assays?
p53ts 39C kill: 16µM*; Imprint erasure: 3%[10.9 µM]; p53ts 32C tox: inconclusive

How did COc1ccc(OC)c(CNC(=O)c2ccc3c(c2)c(C)c(C)n3Cc2ccc(Cl)cc2)c1 do in these assays?
p53ts 39C kill: -2%; Imprint erasure: inconclusive; p53ts 32C tox: 9%

How did Cc1ccc(CNC(=O)c2nc(S(=O)(=O)Cc3ccc(C)cc3)ncc2Cl)cc1 do in these assays?
p53ts 39C kill: 13µM*; Imprint erasure: -8%[10.9 µM]; p53ts 32C tox: 16µM*

How did CCCCn1c(/C=N/Nc2nc3ccccc3[nH]2)nc2ccccc21 do in these assays?
p53ts 39C kill: -8%

What do the screens show for `CCCCCCC1C(C#N)=C(N)OC2=C1C(=O)CCC2` (centres undefined)?
p53ts 39C kill: 16µM*; Imprint erasure: -15%; p53ts 32C tox: 13µM*

How did COc1ccc(C(=O)Nc2ccccc2C(N)=O)cc1 do in these assays?
p53ts 39C kill: 13µM*; Imprint erasure: -68%; p53ts 32C tox: 13µM*

What do the screens show for `COc1ccc(C(=O)Nc2cc(OC)ccc2OC)cc1`?
p53ts 39C kill: inconclusive; Imprint erasure: -13%; p53ts 32C tox: inconclusive

What do the screens show for `CSc1cccc(Nc2cc(C(=O)NCCc3ccc(Cl)cc3)c3ccccc3n2)c1`?
p53ts 39C kill: inconclusive; Imprint erasure: -8%[10.9 µM]; p53ts 32C tox: 0%

Results for COc1ccc(-c2cn3cccnc3n2)cc1NC(=O)Nc1cc(C)ccc1C ?
p53ts 39C kill: inconclusive; Imprint erasure: -19%[10.9 µM]; p53ts 32C tox: 16µM*

What do the screens show for `COc1cc(NC(=O)CCc2c(C)nn(-c3ccc(N4CCCCC4)nn3)c2C)cc(OC)c1OC`?
p53ts 39C kill: inconclusive; Imprint erasure: -16%[10.9 µM]; p53ts 32C tox: inconclusive

How did C=CCN1C(=O)C2C(C(=O)NC)C3(C)C=CC2(O3)C1C(=O)NCc1ccc(OC)cc1 (centres undefined) do in these assays?
p53ts 39C kill: 5%; Imprint erasure: -2%; p53ts 32C tox: -1%

What do the screens show for `Cc1nn(C)cc1/C=C/C(=O)c1cccs1`?
p53ts 39C kill: inconclusive; p53ts 32C tox: 13µM*

Results for CCC(C(=O)NCCc1ccc(SC)cc1)n1nc(C)c2sc3ccccc3c2c1=O (centres undefined) ?
p53ts 39C kill: -9%; Imprint erasure: -10%[10.9 µM]; p53ts 32C tox: -3%

What do the screens show for `CC(=O)Nc1c(C)nn(-c2ccccc2)c1N1CCC(C(=O)NCc2ccc(F)cc2)CC1`?
p53ts 39C kill: -13%; Imprint erasure: 13%[10.9 µM]; p53ts 32C tox: -1%
